ADAM17 inh: ADAM17 inhibitors, primary screen, biochemical, QFRET. Disintegrin and metalloproteinase domain-containing protein 17 (Homo sapiens), P78536. recombinant ADAM17, EDANS/DABCYL FRET peptide cleavage. inhibition, % at 6.95 µM. actives 0.83% (n = 370,000). AID 720648, 2013;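 active = inhibition above the mean of compounds lying between control limits plus 3 SD, set per campaign, cut at about 8.5% in these data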;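 also: 0% = DMSO-only wells as the low control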
proKLK7 act: proKLK7 zymogen activators, primary screen, biochemical, fluorescence intensity; Kallikrein-7 (Homo sapiens), P49862; purified proKLK7, EDANS-DABCYL substrate fluorescence; 100% is mature enzyme control, 0% vehicle; activation, % at 7 µM; actives 0.9% (n = 370,000);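 active = activation above the mean of all tested compounds plus 3 SD, computed per campaign excluding outliers beyond control limits, cut at about 13% in these data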
ADAM10 inh: human ADAM10 inhibitors, primary screen, biochemical, QFRET, HTS | AID 720582, 2013 | recombinant ADAM10, EDANS/DABCYL FRET peptide cleavage, 3 h | actives 0.62% (n = 370,000) | inhibition, % at 7 µM;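 active = inhibition above a per-campaign cutoff equal to the mean of compounds falling between control-based bounds plus 3 SD, cut at about 20% in these data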;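 also: 0% = DMSO wells while the 100% control is not disclosed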
HGIII-sPLA2 inh: human group III sPLA2 inhibitors, primary screen, biochemical, QFRET, BODIPY PC-A2 liposome substrate | actives 0.56% (n = 370,000) | Group 3 secretory phospholipase A2 (Homo sapiens), Q9NZ20 | QFRET BODIPY PC-A2 liposome hydrolysis, fluorescence | inhibition, % at 12.2 µM;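 active = inhibition above mean plus 3 SD of compounds lying within the high and low control bounds, cut at about 19% in these data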;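 also: 0% = median of test compound wells and 100% = no enzyme DMSO wells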
PLCg1 inh: PLC-gamma1 enzyme inhibitors, primary screen, biochemical, fluorescence, purified enzyme; 1-phosphatidylinositol 4,5-bisphosphate phosphodiesterase gamma-1 (Homo sapiens), P19174; fluorogenic substrate; inhibition, % at 12.2 µM; actives 0.84% (n = 370,000); AID 720700, 2013; in the data active = inhibition above about 9.5%
PLC-beta3 inh: human PLC-beta3 inhibitors, primary screen, biochemical, fluorescence | Purified PLC-beta3, fluorogenic substrate | 1-phosphatidylinositol 4,5-bisphosphate phosphodiesterase beta-3 (Homo sapiens), Q01970 | inhibition, % at 12.2 µM | AID 720704, 2013 | actives 0.18% (n = 370,000); in the data active = inhibition above about 11%;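 also: 0% = median of compound wells on plate and 100% = full blocker control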
ADAM10 ctr: ADAM10 inhibitors, counter-screen for ADAM17 exosite inhibitor project, biochemical, FRET, human ADAM10 | inhibition, % at 6.95 µM | shares compounds with ADAM17 inh | AID 743256, 2014 | actives 47% (n = 2,900) | recombinant ADAM10, EDANS/DABCYL FRET peptide cleavage, 3 h;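 active = mean inhibition over the triplicate runs exceeds the activity threshold set in the earlier primary screen, cut at about 20% in these data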;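 also: 0% = DMSO wells and 100% = marimastat wells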
ADAM17 confirm: ADAM17 inhibitors, hit retest, confirmation, biochemical, QFRET peptide cleavage; shares compounds with ADAM17 inh; recombinant ADAM17, EDANS/DABCYL QFRET peptide cleavage; inhibition, % at 6.95 µM; actives 65% (n = 2,900); AID 743257, 2014;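 active = mean inhibition across replicates above the hit cutoff set in the primary screen, cut at about 8.5% in these data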;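 also: 0% = DMSO wells and 100% = marimastat wells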
* marks the source's active call; other numbers are inactive results. The list is not random: actives were taken first. Their share in the collection is about 3.4%.

What do the screens show for `CC1=C(C(=O)OCc2ccccc2)C(/C=C/c2ccccc2)NC(=S)N1` (stereo unspecified)?
ADAM17 inh: 12*; proKLK7 act: 0; ADAM10 inh: 18; HGIII-sPLA2 inh: 18; PLCg1 inh: 4; PLC-beta3 inh: -15; ADAM10 ctr: 30*; ADAM17 confirm: 15*

Results for O=C(Nc1cccc(-c2csc(-c3ccccc3)n2)c1)c1cccs1 ?
ADAM17 inh: 9.8*; proKLK7 act: -9; ADAM10 inh: 19; HGIII-sPLA2 inh: -24; PLCg1 inh: 3; PLC-beta3 inh: 0; ADAM10 ctr: 19; ADAM17 confirm: 12*

What do the screens show for `Cc1ccc(NC(=O)CN(C)C(=O)c2ccc(NS(=O)(=O)c3cccc([N+](=O)[O-])c3)cc2)cc1`?
ADAM17 inh: 2; proKLK7 act: 0; ADAM10 inh: -2; HGIII-sPLA2 inh: -28; PLCg1 inh: 1; PLC-beta3 inh: -3

How did N/C(=N\OC(=O)c1ccccc1F)c1cccc([N+](=O)[O-])c1 do in these assays?
ADAM17 inh: -3; proKLK7 act: 0; ADAM10 inh: 0; HGIII-sPLA2 inh: 2; PLCg1 inh: 2; PLC-beta3 inh: -4

Results for CC(CCc1ccccc1)NC(=O)COC(=O)c1cc(NS(=O)(=O)c2ccc(Cl)c([N+](=O)[O-])c2)ccc1O (stereo unspecified) ?
ADAM17 inh: 8.7*; proKLK7 act: 0; ADAM10 inh: 17; HGIII-sPLA2 inh: -43; PLCg1 inh: 5; PLC-beta3 inh: 4; ADAM10 ctr: 31*; ADAM17 confirm: 19*

Results for COc1cc(OC)c(OC)cc1/C=N/n1c(COc2ccccc2)n[nH]c1=S ?
ADAM17 inh: -12; proKLK7 act: 2; ADAM10 inh: -14; HGIII-sPLA2 inh: 14; PLCg1 inh: -6; PLC-beta3 inh: -12

What do the screens show for `Cc1ccccc1NCC(=O)N/N=C/c1ccc[nH]1`?
ADAM17 inh: -5; ADAM10 inh: -4; HGIII-sPLA2 inh: 7; PLCg1 inh: -1; PLC-beta3 inh: 1

How did O=C(Nc1ccc(F)cc1)OCCCN1C(=O)CCC12CCCCC2 do in these assays?
ADAM17 inh: 2; proKLK7 act: 0; ADAM10 inh: 4; HGIII-sPLA2 inh: 4; PLCg1 inh: 2; PLC-beta3 inh: 3

Results for CCOc1ccc(NS(=O)(=O)c2cc(NC(=O)CCC(=O)c3cccs3)ccc2Cl)cc1 ?
ADAM17 inh: 9.1*; proKLK7 act: -1; ADAM10 inh: 14; HGIII-sPLA2 inh: -35; PLCg1 inh: -1; PLC-beta3 inh: 2; ADAM10 ctr: 18; ADAM17 confirm: 10*

How did C=CCCC1CN(Cc2ccc(OC)cc2)S(=O)(=O)c2c(F)cccc2O1 (stereo unspecified) do in these assays?
ADAM17 inh: 3; proKLK7 act: -1; ADAM10 inh: 2; HGIII-sPLA2 inh: 3; PLCg1 inh: 1; PLC-beta3 inh: 0

How did O=C(CC1C(=O)NCCN1Cc1cccc(F)c1)NC1CCCCCC1 (stereo unspecified) do in these assays?
ADAM17 inh: -3; proKLK7 act: -1; ADAM10 inh: -10; HGIII-sPLA2 inh: 7; PLCg1 inh: -7; PLC-beta3 inh: -19

Results for CCc1ccc(-c2ccc(C(=O)O)c(C)n2)cc1 ?
ADAM17 inh: -6; proKLK7 act: 0; ADAM10 inh: -7; HGIII-sPLA2 inh: 16; PLCg1 inh: 0; PLC-beta3 inh: -3

Results for CCc1ccc(C(=O)CN2CCSC2=N)cc1 ?
ADAM17 inh: -3; proKLK7 act: 0; ADAM10 inh: -14; HGIII-sPLA2 inh: 7; PLCg1 inh: -3; PLC-beta3 inh: -11

How did O=C(CCNS(=O)(=O)c1ccccc1C(F)(F)F)N1CCN(S(=O)(=O)c2cccc(F)c2)CC1 do in these assays?
ADAM17 inh: 2; proKLK7 act: -1; ADAM10 inh: -1; HGIII-sPLA2 inh: -3; PLCg1 inh: -5; PLC-beta3 inh: -1

How did Cc1ccc(NC(=O)c2ccccc2OCC(=O)Nc2ccccc2F)cc1S(=O)(=O)N(C)C do in these assays?
ADAM17 inh: 11*; proKLK7 act: 0; ADAM10 inh: 4; HGIII-sPLA2 inh: -29; PLCg1 inh: 4; PLC-beta3 inh: -8; ADAM10 ctr: 42*; ADAM17 confirm: 25*

What do the screens show for `COc1ccccc1C(=O)NC1CCCCN(C)C1=O` (stereo unspecified)?
ADAM17 inh: -2; proKLK7 act: 1; ADAM10 inh: 6; HGIII-sPLA2 inh: 4; PLCg1 inh: 1; PLC-beta3 inh: 2

Results for COc1cc2cc(Oc3ccc4ccc(=O)oc4c3)c(=O)oc2cc1OC(=O)/C=C/c1ccccc1 ?
ADAM17 inh: -9; proKLK7 act: 0; ADAM10 inh: -32; HGIII-sPLA2 inh: -6; PLCg1 inh: -8; PLC-beta3 inh: -13

How did CCOc1ccccc1C1c2[nH]c3ccccc3c2C[C@H]2C(=O)N(C3CCN(Cc4ccccc4)CC3)CC(=O)N12 (stereo partly specified) do in these assays?
ADAM17 inh: 9.7*; proKLK7 act: 1; ADAM10 inh: 19; HGIII-sPLA2 inh: -24; PLCg1 inh: 4; PLC-beta3 inh: -4; ADAM10 ctr: 27*; ADAM17 confirm: 14*

How did COc1ccc2c(C(F)(F)F)cc(=O)oc2c1C do in these assays?
ADAM17 inh: 9.8*; proKLK7 act: -1; ADAM10 inh: 13; HGIII-sPLA2 inh: 9; PLCg1 inh: 1; PLC-beta3 inh: 6; ADAM10 ctr: 17; ADAM17 confirm: 8

Screening data from PubChem.
